# Measurements as given in PubChem BioAssay (NCATS).
# Records with an inconclusive call do not appear. A call without a number means that no potency is given here. A number with no mark means an inactive call. Calls of active or inactive are those of the source. The call rests on the fitted dose curve; in most records, active means well fitted inhibition curve with a large enough effect; inconclusive means small, poorly fitted or top-dose-only effect; inactive means flat fitted curve, though single readings scatter.
# Assay: P-glycoprotein substrates identified in KB-8-5-11 adenocarcinoma cell line, qHTS therapeutic library screen (AID 1346987); further: nearly all actives have a fitted effect of over 65% in size
# Settings: KB-8-5-11 (P-gp overexpressing) viability, CellTiter-Glo, 72 h; series mostly up to 44.5 µM
# Method in brief: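 In this qHTS, P-gp-rich KB-8-5-11 cells received library compounds across a concentration range. Viability was quantified by luminescence after 72 h at 37 degree C.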
# Potency means the concentration at half of the fitted maximal effect.
Structure (SMILES),Potency,"activity change, negative = cytotoxicity",outcome
C[C@@H]1C[C@@H]2O[C@H]2/C=C\C=C\C(=O)Cc2c(Cl)c(O)cc(O)c2C(=O)O1,1.01 µM (active),,
CC1(C)CC[C@]2(C(=O)O)CC[C@]3(C)C(=CCC4[C@@]5(C)CC[C@H](O[C@@H]6O[C@H](CO)[C@@H](O)[C@H](O)[C@H]6O[C@@H]6O[C@H](CO)[C@@H](O)[C@H](O)[C@H]6O)[C@@](C)(CO)C5CC[C@]43C)[C@@H]2C1 (stereo partly drawn),inactive,,
CC(C)=CC/C=C(\C)[C@H]1CC[C@]2(C)[C@@H]1[C@H](O)C[C@@H]1[C@@]3(C)CC[C@H](O)C(C)(C)[C@@H]3[C@@H](O[C@@H]3O[C@H](CO)[C@@H](O)[C@H](O)[C@H]3O)C[C@]12C,inactive,,
C=C(C(=O)OC)C1C(O)CC2(C)C(O)CCC(=O)C2C1O (stereo not drawn),inactive,,
Cc1cccc(C)c1-n1c(=O)c2cnc(Nc3ccc(N4CCN(C)CC4)cc3)nc2n2c3ccccc3nc12,0.92 µM (active),,
CC(O)/C=C/C1(O)C(C)C(O[C@@H]2O[C@H](CO)[C@@H](O)[C@H](O)[C@H]2O)C(O)CC1(C)C (stereo partly drawn),inactive,,
Cc1noc(-c2ccc(-c3ccc(CC(=O)O)cc3)cc2)c1NC(=O)O[C@H](C)c1ccccc1,inactive,,
C(#Cc1nc2ncccc2nc1OCCN1CCCC1)c1ccccc1,6.51 µM (active),,
COC(=O)C1(C)CCC2(C(=O)O)CCC3(C)C(=CCC4C5(C)CC(O)C(OC6OCC(O)C(O)C6O)C(C)(CO)C5CCC43C)C2C1 (stereo not drawn),inactive,,
CC(C)C(CO)Nc1nc(Nc2cc(N)cc(Cl)c2)c2ncn(C(C)C)c2n1 (stereo not drawn),7.31 µM (active),,
Cc1cc(O)cc(O[C@@H]2O[C@H](CO)[C@@H](O)[C@H](O)[C@H]2O)c1,inactive,,
Cc1ccc(NC(=O)Nc2cc(C(F)(F)F)ccc2F)cc1Nc1ccc2c(c1)NC(=O)/C2=C\c1ccc[nH]1,13 µM (active),,
C/C=C(\C)C(=O)OCC1OC(OC2OC(COC(=O)/C(C)=C/C)C(OC3OC(CO)C(OC(=O)/C(C)=C/C)C(OC(=O)/C(C)=C/C)C3O)C(O)C2O)C(O)C(O)C1OC1OC(CO)C(OC(=O)/C(C)=C/C)C(OC(=O)/C(C)=C/C)C1O (stereo not drawn),,8.2% [at 9.29 µM],
Oc1ccc(CNc2ccccc2F)c2cccnc12,6.51 µM (active),,
CC1(C)CC[C@]2(C(=O)O[C@@H]3O[C@H](CO)[C@@H](O)[C@H](O)[C@H]3O)CC[C@]3(C)C(=CCC4[C@@]5(C)CC[C@H](O[C@@H]6O[C@H](C(=O)O)[C@@H](O)[C@H](O)[C@H]6O)C(C)(C)C5CC[C@]43C)C2C1 (stereo partly drawn),,,inactive [at 9.29 µM]
C=C1C(=O)O[C@H]2[C@H]1CC/C(C)=C/CC[C@@]1(C)O[C@@H]21,inactive,,
C=C(C)[C@@H]1CC[C@]2(C)CC[C@]3(C)[C@H](CC[C@@H]4[C@@]5(C)CC[C@@H](O)C(C)(C)[C@@H]5CC[C@]43C)[C@@H]12,inactive,,
COc1cc2occc2c(O[C@@H]2O[C@H](CO)[C@@H](O)[C@H](O)[C@H]2O)c1CCC(=O)O,inactive,,
Cc1cc(-c2cc(O)ccc2Cl)cc2nnc(Nc3ccc(OCCN4CCCC4)cc3)nc12,4.61 µM (active),,
CC(C)(C(=O)NCC(F)(F)C(F)(F)F)C(=O)NC1C(=O)Nc2ccccc2-c2ccccc21 (stereo not drawn),4.61 µM (active),,
C/C=C/C=C/C(=O)N1CC[C@]23c4ccccc4N[C@H]4N(C)c5cccc6c5[C@@]42CCN([C@H]6C2OC2(C)C)[C@H]13 (stereo partly drawn),inactive,,
C/C=C/c1ccc2c(c1)[C@@H](C)[C@H](c1ccc(O)cc1)O2,inactive,,
CC(=O)O[C@@H]1[C@@H](O)[C@H](C)O[C@@H](O[C@H]2[C@@H]3C=CO[C@@H](O[C@@H]4O[C@H](CO)[C@@H](O)[C@H](O)[C@H]4O)[C@@H]3[C@@]3(CO)O[C@@H]23)[C@@H]1OC(=O)/C=C/c1ccccc1,inactive,,
CN(C)C/C=C/C(=O)Nc1cccc(C(=O)Nc2cccc(Nc3ncc(Cl)c(-c4c[nH]c5ccccc45)n3)c2)c1,13 µM (active),,
CC1=CC(=O)CC2C1(O)CCC(C)C21CC(c2ccoc2)OC1=O (stereo not drawn),inactive,,
CC1(C(=O)O)CCCC2(C)C3=CCC4CC3(CCC12)CC4CO (stereo not drawn),inactive,,
CC(=O)OC1C(O)CC2(C)C(CCC(C)C23Cc2c(O)cc(CO)c(C=O)c2O3)C1(C)C (stereo not drawn),inactive,,
COC(=O)/C=C/C12COC(C)(C)C1C(O)C(OC(C)=O)C1(C)C2CCC2(C)C(c3ccoc3)OC(=O)C3OC321 (stereo not drawn),inactive,,
